Measurements from ChEMBL document CHEMBL3988442, “University of Dundee, Small-Polar-MMV Screening Library” (2021).

These molecules were tested against T1, Aspartate--tRNA(Asp/Asn) ligase (Mycobacterium tuberculosis (strain ATCC 25618 / H37Rv)) (UniProt P9WFW3) (assay: Assay for Asp RNA synthetase-1 from Mycobacterium tuberculosis). Settings: 30 µM.
T1 sequence (whole entry): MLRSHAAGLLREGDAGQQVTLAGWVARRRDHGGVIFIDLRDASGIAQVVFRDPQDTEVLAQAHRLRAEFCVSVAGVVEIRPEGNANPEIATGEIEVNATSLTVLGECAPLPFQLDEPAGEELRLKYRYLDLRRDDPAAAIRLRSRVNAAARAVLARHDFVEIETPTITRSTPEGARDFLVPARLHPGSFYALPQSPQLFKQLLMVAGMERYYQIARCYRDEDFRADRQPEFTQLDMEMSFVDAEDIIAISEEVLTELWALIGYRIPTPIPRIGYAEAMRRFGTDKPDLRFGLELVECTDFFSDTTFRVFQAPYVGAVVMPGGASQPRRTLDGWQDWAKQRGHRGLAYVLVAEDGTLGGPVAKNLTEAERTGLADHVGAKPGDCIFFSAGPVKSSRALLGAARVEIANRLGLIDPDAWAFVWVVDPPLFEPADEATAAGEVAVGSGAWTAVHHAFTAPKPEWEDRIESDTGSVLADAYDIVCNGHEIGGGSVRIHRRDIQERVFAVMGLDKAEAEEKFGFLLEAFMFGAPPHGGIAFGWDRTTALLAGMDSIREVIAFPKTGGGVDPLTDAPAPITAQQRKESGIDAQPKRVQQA
Type: functional
Set-up: scale not given: in the data most compounds retested in dose-response had high values

| SMILES | Percent Effect [%] |
| --- | --- |
| CCN(CC1CN(CCc2ccccn2)CCO1)c1cccnn1 (centres undefined) | -1 |
| CN(C)CCn1c(=O)oc2ccc(NC(=O)c3cc(Cl)c[nH]3)cc21 | 5.07 |
| O=C1N(Cc2ccccc2F)CCCC12CCN(C1CCSCC1)C2 (centres undefined) | -2.75 |
| Cc1cnn(Cc2cc(F)ccc2F)c1NC(=O)NC1CC1 | -1.44 |
| FC(F)(F)C1CCCn2c(CNCc3ccsc3)nnc21 (centres undefined) | -1.78 |
| CCCC(NC(=O)c1cc(C)ccc1C)c1nnn[nH]1 (centres undefined) | -2.52 |
| COc1ccccc1CN(C)c1nccc(-c2cn(C)nc2C)n1 | -1.34 |
| O=C1N(Cc2cccc(F)c2F)CCCC1(O)CN1CCCOCC1 (centres undefined) | -2.15 |
| CC(C)(C)N1CC(C(=O)N2CCN(CCn3cccc3)CC2)CC1=O (centres undefined) | 1.18 |
| O=C(O)c1ccc(F)c(S(=O)(=O)Nc2ccc(-n3cccn3)c(Cl)c2)c1 | -5.11 |
| CCS(=O)(=O)c1ccc(N2CCC(NC(C)=O)CC2)cc1 | 1.78 |
| CCOCC(=O)N1C[C@@H](NC(C)=O)[C@H](c2ccc(OC)cc2)C1 | -0.287 |
| CCc1ncc(C(=O)NCCNC(=O)Cc2ccc(F)cc2)s1 | -2.42 |
| CCc1cc(N2CCSCC2)n2nc(C)c(C)c2n1 | 4.1 |
| CN(C)c1ccc(CCNC(=O)C2CCC(=O)N(C3CCCC3)C2)cc1 (centres undefined) | -4.1 |
| CCn1nc(CC(C)C)cc1C(=O)N1C[C@H](O)[C@@H](N2CCCCC2)C1 | -2.61 |
| CCCC(NC(=O)c1ccc(OC)cc1F)c1nnn[nH]1 (centres undefined) | -1.41 |
| CC(NC(=O)Cn1cccn1)c1cccnc1 (centres undefined) | -1.34 |
| CN1C(=O)CC(C(=O)O)C12CCN(Cc1ccc(F)cc1Cl)CC2 (centres undefined) | -1.07 |
| CCc1nc(C)c(C(=O)N2C[C@H]3CC[C@@H]2CN(S(=O)(=O)N(C)C)C3)s1 | -1.85 |

| SMILES | Percent Effect [%] |
| --- | --- |
| Cc1ccc(C2COCCN2C(=O)c2ccc(N(C)C)cc2)o1 (centres undefined) | -0.816 |
| CS(=O)(=O)NCC(=O)N1CCCC1c1noc(C2CC2)n1 (centres undefined) | 0.264 |
| COc1cccc(CN(C)C(=O)CN2CCN(CCO)CC2)c1 | -0.747 |
| O=C(NCCNS(=O)(=O)c1ccc2c(c1)CCCC2)c1ccoc1 | 8.29 |
| COc1ccc(NC(=O)CCC2CCCN(Cc3ncon3)C2)c(C)c1 (centres undefined) | 1.11 |
| NC(=O)C1CCN(Cc2cccc(NC(=O)c3ccsc3)c2)CC1 | -1.25 |
| Cc1ccc(C(=O)N2Cc3ccccc3C2)cc1N1CCNC1=O | -0.287 |
| O=C(c1ccncc1)N1C[C@@H]2CC[C@H](C1)N(C(=O)N1CCOCC1)C2 | 2.77 |
| CCC(C(=O)NCc1ccncc1)N(c1cccc(C)c1)S(C)(=O)=O (centres undefined) | -1.51 |
| CC(C)N(C)CC(=O)NC1CCc2nccn2C1 (centres undefined) | 1.39 |
| COc1cccc(Cc2nnc(SC3CCOC3=O)o2)c1 (centres undefined) | -2.01 |
| O=C(O)c1ccc(F)c(S(=O)(=O)Nc2c(F)cccc2-n2cccn2)c1 | -1.78 |
| O=C(NCCN1CCOCC1)NCc1ncc(-c2ccccc2)o1 | 1.62 |
| COc1ccc(Cc2nnc(SC)o2)cc1OC | -2.13 |
| CSCCC1c2nc[nH]c2CCN1Cc1cc(Cl)ccc1O (centres undefined) | 0.954 |
| c1nc(N2CCCCC2Cn2cncn2)c2ccsc2n1 (centres undefined) | -0.379 |
| CN(C)C(=O)CN(C)C(=O)c1cnc(Cc2ccc(F)cc2)s1 | -1.57 |
| O=C(NC1(c2nnn(CCO)n2)CCCC1)c1ccccc1 | -6.13 |
| COc1cc(C)c(CN2CCC3(CC2)C(C(=O)O)CC(=O)N3C)cc1C (centres undefined) | -0.678 |
